In PubChem BioAssay AID485297 (National Center for Advancing Translational Sciences (NCATS), 2010):
The whole screen tested about 320,000 compounds, of which about 9,100 (2.8%) were called active. Another 3% or so got no clear call; they are omitted. The call rests on the fitted dose curve; in most records, active means well fitted activation curve with a large enough effect; inconclusive means small, poorly fitted or top-dose-only effect; inactive means no such curve, though single readings can be large or run the other way. What follows is part of a selection rich in actives, with near analogues and random picks from the rest.

Assay: qHTS Assay for Rab9 Promoter Activators; further: nearly all actives have a fitted effect of over 60% in size; on activation, negative = inhibition: % of control where 0% means no effect
Conditions: Huh7 Rab9 promoter-luciferase reporter, luminescence, 24 h; series mostly up to 9.22 µM; activation, negative = inhibition: at the top concentration
How it was run: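 Luciferase signal after 10 min detection reagent at ambient indicates Rab9 promoter upregulation; stably transfected Huh7 cells were treated 24 h with compound in DMSO at 37 °C, 5% CO2.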
Potency means the concentration at half of the fitted maximal effect.

Row | Structure (SMILES) | activation, negative = inhibition | Potency
1 | CCN(CC)c1ccc2oc(=O)c(C)nc2c1 | -3.4% (inactive) | 
2 | O=C(O)c1ccc2c(c1)C(=O)N(c1ccc(/C=C/C(=O)c3ccccc3)cc1)C2=O | 21.8% (inactive) | 
3 | Cc1ccc(NC(=O)C(c2ccccc2)N2CCN(C(=O)c3ccco3)CC2)cc1 (configuration not stated) | -8.49% (inactive) | 
4 | O=S(=O)(Nc1ccc2nc(N3CCOCC3)sc2c1)c1ccccc1 |  | 2820 nM (active)
5 | Nn1c(SCC(=O)Nc2nccs2)nnc1-c1ccco1 | -2.6% (inactive) | 
6 | O=C(N/N=C/C=C/c1ccco1)c1cccs1 |  | 4470 nM (active)
7 | CN(C1CCS(=O)(=O)C1)S(=O)(=O)c1ccc2ccccc2c1 (configuration not stated) | 0.342% (inactive) | 
8 | Cc1ccc(C)c(NC(=O)COC(=O)CSc2ccccc2)c1 | 0.508% (inactive) | 
9 | CC(C)(CNC(=O)CNC(=O)C1CCCCC1)N1CCOCC1 | 1.12% (inactive) | 
10 | COc1ccc([N+](=O)[O-])cc1-c1nc2ccccc2nc1-c1ccccc1 | 2.73% (inactive) | 
11 | Cc1ccsc1C(=O)OCC(=O)Nc1cccc(F)c1 | 19.3% (inactive) | 
12 | O=C(/C=C/c1ccco1)NC(=S)Nc1ccccc1Br | -1.03% (inactive) | 
13 | COc1ccc2oc(-c3cccc(NC(=O)CSc4ccc(Cl)cc4)c3)nc2c1 |  | 3550 nM (active)
14 | O=C(COc1ccccc1Cl)N1N=C(c2cccs2)CC1c1ccco1 (configuration not stated) | 0.112% (inactive) | 
15 | C/C(CC(=O)Nc1ccc(N(C)C)cc1)=N\NC(=O)c1ccccc1F | -1.52% (inactive) | 
16 | O=c1oc2ccc(C#CC3(O)CCCCC3)cc2cc1-n1cc(-c2ccsc2)nn1 | -3.91% (inactive) | 
17 | CC1(C)CC(=O)C=C(c2ccc3ncccc3c2)C1 | -3.31% (inactive) | 
18 | O=C(c1cc2ccccc2o1)N1CCN(S(=O)(=O)c2ccc(Cl)s2)CC1 | -5.02% (inactive) | 
19 | O=C(CNC(=O)c1cccs1)N/N=C/c1cccc(Br)c1 | 3.62% (inactive) | 
20 | Cc1ccc(C(=O)Nc2nnc(-c3cccs3)s2)cc1C |  | 3550 nM (active)
21 | COc1cccc(NC(=O)COC(=O)/C=C/c2ccco2)c1 | -3.31% (inactive) | 
22 | O=C(N/N=C/c1ccco1)c1ccc(C(=O)N/N=C/c2ccco2)o1 | -1.12% (inactive) | 

Row | Structure (SMILES) | activation, negative = inhibition | Potency
23 | CC(=O)c1sc(N)nc1C | 0.837% (inactive) | 
24 | CCOC(=O)c1sc(=NC(=O)/C=C/c2cccs2)n(C)c1C |  | 2820 nM (active)
25 | C=CCc1c(C)nc2cc(-c3ccccc3)[nH]n2c1=O |  | 1410 nM (active)
26 | CC(=O)Nc1ccc(NC(=O)C(NS(=O)(=O)c2ccc3c(c2)OCCO3)C(C)C)cc1 (configuration not stated) | -7.1% (inactive) | 
27 | COc1cccc(C(=O)OCC(=O)c2[nH]c(C)c(C(C)=O)c2C)c1 | -7.27% (inactive) | 
28 | Cc1nn(Cc2ccccc2)c(C)c1C(=O)NCCCN1CCCC1=O | -2.83% (inactive) | 
29 | CC(C)(C)OC(=O)Nc1ccc([C@@H](NC(=O)OC(C)(C)C)C(=O)OC(C)(C)C)cc1 | 0.239% (inactive) | 
30 | Cn1c(-c2ccc(F)cc2)cc2onc(-c3ccccc3Cl)c2c1=O |  | 891 nM (active)
31 | Cc1ccc(C(=O)OCC(=O)NCc2cc(C)c(O)c(C)c2)cc1S(=O)(=O)N1CCCCC1 | -8.65% (inactive) | 
32 | Cc1ccc(S(=O)(=O)N2CCN(C(=O)N3CCOCC3)CC2)c(C)c1 | 0.487% (inactive) | 
33 | COc1ccc(NC(=O)c2sc(N)nc2-c2ccccc2)cc1 | -0.349% (inactive) | 
34 | CC(C)(C)C(=O)CSc1ccc(S(=O)(=O)N2CCCC2)cn1 | 11% (inactive) | 
35 | COc1ccc(CNC(=O)c2ccc3oc(C(C)C)nc3c2)cc1 |  | 2820 nM (active)
36 | Cc1ccc(SCCC(=O)NC(C(C)C)C(C)C)cc1 | -5.64% (inactive) | 
37 | Cc1cccc(CSc2nnc(NC(=O)CSc3nnc(C)s3)s2)c1 | 0.771% (inactive) | 
38 | CC(C(=O)NC1CCCC1)N1CCN(S(=O)(=O)c2ccccc2Cl)CC1 (configuration not stated) | -5% (inactive) | 
39 | Cn1c(NC(=O)c2ccc3c(c2)OCO3)cc(=O)n(C)c1=O | -1.63% (inactive) | 
40 | Cc1cc(C)cc(NC(=O)C(OC(=O)c2ccc(O)cc2)c2ccccc2)c1 (configuration not stated) | 1.6% (inactive) | 
41 | Cc1ccn(-c2cccc(-n3ccc(C)n3)n2)n1 |  | 2820 nM (active)
42 | CCc1ccccc1S(=O)(=O)Cc1ccc(C(=O)NCCc2ccccc2)o1 | 4.39% (inactive) | 
43 | CCOc1cccc(-n2nnnc2-c2ccc(OC)cc2)c1 | -39.7% (inactive) | 
44 | COc1ccccc1C(=O)Nc1ccc(OCC(=O)N2CCCCC2)cc1 | -4.82% (inactive) | 

Row | Structure (SMILES) | activation, negative = inhibition | Potency
45 | Cc1ccc(Nc2nc(N3CCOCC3)nc(N3CCOCC3)n2)cc1Cl | 0.834% (inactive) | 
46 | Cc1ccc(S(=O)(=O)CCC(=O)OCC(=O)NCCc2ccc(S(N)(=O)=O)cc2)cc1 | -4.91% (inactive) | 
47 | COc1ccc(C(=O)Nc2ccc3c(c2)OCO3)cc1OC |  | 4470 nM (active)
48 | COc1ccccc1OCCOc1ccc(/C=N/n2cnnc2)cc1 | 3.87% (inactive) | 
49 | O=C(CNC(=O)C(c1ccccc1)c1ccccc1)N/N=C\c1ccc2c(c1)OCO2 | 8.43% (inactive) | 
50 | NS(=O)(=O)c1ccc2nc(NC(=O)C3=COCCO3)sc2c1 |  | 1120 nM (active)
51 | COc1ccc([N+](=O)[O-])cc1NC(=O)CCc1ccccc1 | 8.53% (inactive) | 
52 | Cc1ccc(NC(=O)c2cc(-c3ccccc3O)n[nH]2)cc1C |  | 2820 nM (active)
53 | CN(C(=O)CSc1nnc(-c2ccc(C(C)(C)C)cc2)n1C)C1CCS(=O)(=O)C1 (configuration not stated) | 1.79% (inactive) | 
54 | COc1ccc(C(=O)NCCNc2ccc([N+](=O)[O-])cn2)cc1 | -2.26% (inactive) | 
55 | O=C(c1ccc2nc(N3CCOCC3)sc2c1)N1CCN(c2ccc(Cl)cc2)CC1 | -0.252% (inactive) | 
56 | CCN(CC)c1ccc(/C=N/NC(=O)CNC(=O)c2cccs2)cc1 | 11.8% (inactive) | 
57 | COc1ccc(-c2nc(-c3ccccc3)no2)c(OC)c1 |  | 3980 nM (active)
58 | COc1cc(C(=O)NCC(c2ccco2)N2CCCC2)ccc1OCc1ccccc1 (configuration not stated) | -5.2% (inactive) | 
59 | CN(C(=O)Cn1nnc(-c2ccc(F)cc2)n1)C1CCS(=O)(=O)C1 (configuration not stated) | -6.86% (inactive) | 
60 | CC(C)(C)OC(=O)NCCCCCNC(=O)c1nc[nH]c1C(=O)NCc1ccccc1 | -5.73% (inactive) | 
61 | COc1ccc(S(=O)(=O)N2CCOCC2)cc1NC(=O)Cc1c(F)cccc1Cl | 0.109% (inactive) | 
62 | COc1cc2ccccc2cc1C(=O)Nc1ccncc1 | 18.7% (inactive) | 
63 | O=C(NNC(=O)c1ccc(Cl)cc1Cl)c1cccs1 |  | 3550 nM (active)
64 | Cc1ccc(-c2nn(-c3ccccc3)cc2C(=O)NC2CCC(O)CC2)cc1 (configuration not stated) | 14.2% (inactive) | 
65 | Cc1cc(C)nc(N/N=C/c2c(C)oc3ccccc23)n1 | -2.47% (inactive) | 
66 | O=C1C=C(c2ccnc3cc(Cl)ccc23)C[C@@H](c2ccc3c(c2)OCO3)C1 | -5.37% (inactive) | 

Row | Structure (SMILES) | activation, negative = inhibition | Potency
67 | O=C(CSC(=S)N1CCOCC1)c1ccccc1 |  | 447 nM (active)
68 | COCCn1cnnc1SCC(=O)Nc1cccc(S(=O)(=O)N2CCCCC2)c1 | -9.69% (inactive) | 
69 | CCOc1cccc2cc(C(=O)OCC(=O)Nc3c(C)cccc3CC)c(=O)oc12 | -0.156% (inactive) | 
70 | Cc1ccc(-c2csc(NC(=O)c3cccs3)n2)cc1 |  | 3550 nM (active)
71 | CCCCN(C(=O)C(CCSC)N1C(=O)c2ccccc2C1=O)c1c(N)n(CCC)c(=O)[nH]c1=O (configuration not stated) | 0.148% (inactive) | 
72 | Cc1cc(C(C)(C)C)n2nc(C)c(-c3ccccc3)c2n1 | -0.824% (inactive) | 
73 | CN(C)S(=O)(=O)c1cc(C(=O)Nc2ccn(C)n2)c(Cl)cc1Cl | -3.56% (inactive) | 
74 | COc1ccccc1P(=O)(c1ccccc1)c1ccccc1NC(C)=O (configuration not stated) | -1.37% (inactive) | 
75 | CCN(c1ccccc1)S(=O)(=O)c1cccc(C(=O)NCc2ccccc2CN2CCOCC2)c1 | -2.11% (inactive) | 
76 | O=C(OCC(=O)N1CCCCCC1)c1cnc(Cl)c(Cl)c1 | 2.37% (inactive) | 
77 | CSCC[C@H](NC(=O)OC(C)(C)C)C(=O)N/N=C/c1cc2ccc(C)cc2nc1Cl | 0.316% (inactive) | 
78 | CCOc1ccc(/C(O)=C2\C(=O)C(=O)N(c3ccc(OC)cc3)C2c2ccccc2[N+](=O)[O-])cc1 (configuration not stated) |  | 398 nM (active)
79 | CCOC(=O)c1ccccc1NC(=O)COC(=O)C(Cc1c[nH]c2ccccc12)NC(C)=O (configuration not stated) | -1.4% (inactive) | 
80 | O=C(N[C@@H](Cc1c[nH]c2ccccc12)C(=O)O)OCC1c2ccccc2-c2ccccc21 | -3.15% (inactive) | 
81 | CCOc1ccc2nc(N(CCN(C)C)C(=O)c3ccc4ccccc4c3)sc2c1 | 0.0921% (inactive) | 
82 | CC(=O)c1sc(NC(=O)CCCOc2ccccc2C)nc1C | -4.39% (inactive) | 
83 | CCN(CC)S(=O)(=O)c1ccc(-c2cn3ccc(C)cc3n2)cc1 |  | 2240 nM (active)
84 | COc1ccc(S(=O)(=O)N2CCOCC2)cc1NC(=O)c1ccc(OCC(C)C)c(OC)c1 | -5.03% (inactive) | 
85 | CC1(C)O[C@@H]2[C@H](O1)[C@@H](COS(=O)(=O)O)O[C@H]2n1ccc(=O)[nH]c1=O | 0.343% (inactive) | 
86 | Cc1[nH]n(C)c(=O)c1C(=O)c1c(-c2c(Cl)cccc2Cl)noc1C | -6.11% (inactive) | 
87 | CCN(CC)C(=O)c1sc2nc(-c3ccccc3)ccc2c1N |  | 1780 nM (active)
88 | COc1ccc(-c2nc3ccccc3c(=O)n2CCc2ccc(O)cc2)cc1 | -5.76% (inactive) | 

Row | Structure (SMILES) | activation, negative = inhibition | Potency
89 | Cn1c(CC(=O)NNC(=O)c2ccccc2F)nc2ccccc21 | -10.1% (inactive) | 
90 | COc1ccc(-c2[nH]nc(-c3ccccc3)c2-c2nc3ccccc3[nH]2)cc1 | -2.29% (inactive) | 
91 | Nc1ccc(-c2sc(N)nc2-c2ccccc2)cc1 | -1.5% (inactive) | 
92 | CCN(CC)CCN1C(=O)C(=O)/C(=C(/O)c2ccccc2)C1c1ccccc1F (configuration not stated) | -0.0008% (inactive) | 
93 | O=C(Nc1cccnc1Cl)c1cc(-c2cccc(Cl)c2)on1 | -1.17% (inactive) | 
94 | O=C(NCCc1csc(-c2ccccc2)n1)c1ccccc1F | 6.61% (inactive) | 
95 | Cn1c(CCC(=O)OCC(=O)NCc2ccccc2Cl)nc(=O)c2ccccc21 | -9.63% (inactive) | 
96 | CC(NC(=O)c1ccco1)C(=O)Nc1nc(-c2ccccn2)cs1 (configuration not stated) | 9.64% (inactive) | 
97 | CCN(CC)CCN1C(=O)C(=O)/C(=C(/O)c2ccc(OC)c(OC)c2)C1c1ccccn1 (configuration not stated) | 0.612% (inactive) | 
98 | O=C(COC(=O)Cn1[nH]c(=O)c2ccccc2c1=O)Nc1ncc(Cl)cc1Cl | -0.89% (inactive) | 
99 | COc1ccc(NC(=S)N2CCCC(CO)C2)c(OC)c1 (configuration not stated) | -2.36% (inactive) | 
100 | O=C(Nc1ncccc1O)c1ccc(C(=O)c2ccccc2)cc1 |  | 4470 nM (active)
101 | CC(=O)Nc1ccc(S(=O)(=O)N2CCN(S(=O)(=O)c3cccs3)CC2)cc1 | -6.37% (inactive) | 
102 | O=C(CCS(=O)(=O)Cc1ccccc1)Nc1ccc2c(c1)OCCO2 | -1.29% (inactive) | 
103 | CC1CCN(c2c(NCc3ccc(C(=O)NCc4ccccc4)cc3)c(=O)c2=O)CC1 | 0.271% (inactive) | 
104 | O=C(Nc1ccn(Cc2ccccc2)n1)c1cccc(F)c1 |  | 1410 nM (active)
105 | Cc1cccc(NC(=O)c2cccnc2Cl)n1 | 5.83% (inactive) | 
106 | CCOc1ccc(S(=O)(=O)NCCC(=O)NCC2CCCO2)cc1 (configuration not stated) | -7.38% (inactive) | 
107 | Cn1c(N)c(C(=O)COC(=O)COc2ccc(Cl)cc2)c(=O)n(C)c1=O | -7.69% (inactive) | 
